Consider 14 compounds from PubChem BioAssay (NCI).

Some test systems named below: NCI-H23 lung; NCI-H226 lung; NCI-H322M lung; HOP-62 NSCLC; NCI-H460 lung; HOP-92 NSCLC; NCI-H522 lung; A549/ATCC NSCLC; 786-0 renal; COLO 205 colon.
Common to all, as to experiment: NCI-60 one-dose screen, 48 h (100 = growth as untreated, 0 = no growth, -100 = all killed)
What all share (details): 10 µM unless noted

Compounds without any hit were thinned out: in the full panel of roughly 83,000, 20% have a hit.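 Negative percent growth values reflect cell death: -40 means 40% of the cells present at the start died, and -100 means all died.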 A number with no mark means an inactive call. The source made the active and inactive calls. The calls were made as follows: active = growth percent below 10; inactive = the rest.

As for `CN(C)c1ccc(-c2cc(-c3ccc(Nc4nc(Nc5ccccc5)nc(Nc5ccc(Cl)cc5)n4)cc3)nc(N)n2)cc1`, the growth is 48% in the assay on NCI-H23 lung; 59% in the assay on NCI-H226 lung; 66.3% with NCI-H322M lung; 33.1% in the assay with HOP-62 NSCLC; 41.7% in the assay on NCI-H460 lung; -3.41% (active) in the assay with HOP-92 NSCLC. The growth in the assay on NCI-H522 lung was 55.6%; in the assay with A549/ATCC NSCLC, 43.4%; with 786-0 renal it was 10.6%; in the assay on COLO 205 colon, 58.1%.

Take `COc1ccc(OC)c(Nc2nc3nonc3nc2Nc2cc(OC)ccc2OC)c1`: the growth in the assay on NCI-H23 lung is 50%; in the assay on NCI-H226 lung, 50.3%; in the assay on NCI-H322M lung, 68.6%; in the assay on HOP-62 NSCLC, -12.8% (active); in the assay with NCI-H460 lung it was 22%; in the assay with HOP-92 NSCLC, 13.2%. Besides, the growth in the assay with NCI-H522 lung was 37.7%; in the assay on A549/ATCC NSCLC it was 20.7%; in the assay with 786-0 renal, -23.8% (active); in the assay on COLO 205 colon, 93.7%.

In the case of `Cc1ccc(S(=O)(=O)NN/C(N)=N\S(=O)(=O)c2cc(C)c(Cl)cc2SCc2ccccc2)cc1`, the growth in the assay with NCI-H23 lung is 90.6%; in the assay on NCI-H226 lung, 90.4%; in the assay on NCI-H322M lung it was 168%; with HOP-62 NSCLC it was 82.4%; in the assay on NCI-H460 lung, 110%; in the assay with HOP-92 NSCLC, 71%. Besides, the growth is 29.9% with NCI-H522 lung, 56.7% in the assay on A549/ATCC NSCLC, 93.4% in the assay with 786-0 renal and 115% with COLO 205 colon.

In the case of `CN(C)CCC(O)(Cc1ccccc1)c1ccccc1` (stereo not given), the growth in the assay with NCI-H23 lung is 100%; in the assay on NCI-H226 lung it was 115%; in the assay with NCI-H322M lung, 120%; in the assay on HOP-62 NSCLC, 111%; in the assay with NCI-H460 lung, 112%; with HOP-92 NSCLC it was 106%. Further, the growth in the assay on NCI-H522 lung was 116%; with A549/ATCC NSCLC, 106%; in the assay on 786-0 renal, 105%; in the assay with COLO 205 colon, 107%.

For `CN1CCN(C2=C(Cl)C(=O)c3ccccc3C2=O)CC1`, the growth with NCI-H23 lung is 55.5%; in the assay with NCI-H226 lung, 94.2%; in the assay with NCI-H322M lung it was 97.4%; in the assay on HOP-62 NSCLC, 94.9%; with NCI-H460 lung it was 92.3%; with HOP-92 NSCLC it was 102%. Also, the growth with NCI-H522 lung was 25.1%; with A549/ATCC NSCLC it was 81.4%; in the assay with 786-0 renal, 84.7%; with COLO 205 colon, 81.4%.

For the compound `C=C1C(=O)O[C@H]2[C@H]1CC/C(COC(=O)/C=C\C(=O)NCc1ccc(Cn3c(=O)sn(CCCC)c3=O)cc1)=C\CC[C@@]1(C)O[C@@H]21`, the growth is -61.4% (active) in the assay with NCI-H23 lung; -70.4% (active) in the assay with NCI-H226 lung; 35.4% in the assay on NCI-H322M lung; -35.7% (active) in the assay with HOP-62 NSCLC; -54.3% (active) with NCI-H460 lung; -67.7% (active) in the assay on HOP-92 NSCLC. In addition, the growth in the assay with NCI-H522 lung was -44.5% (active); in the assay on A549/ATCC NSCLC it was 0.708% (active); with 786-0 renal, -76.8% (active); with COLO 205 colon, -51.2% (active).

As for `COc1cc2c(cc1OC)-c1ccc3cc4c(cc3c1N(CCN1CCCC1)C2)OCO4`, the growth was 10.9% in the assay on NCI-H23 lung; -3.34% (active) in the assay on NCI-H226 lung; 5.86% (active) with NCI-H322M lung; -18.1% (active) in the assay on HOP-62 NSCLC; -19.4% (active) in the assay with NCI-H460 lung; 22.8% in the assay on HOP-92 NSCLC. For the same compound, the values for the growth with NCI-H522 lung and in the assay on 786-0 renal were -39.7% (active) and -32% (active), respectively.

For the compound `COc1cc2c(=O)n(CCCn3ccnc3)c3c4cc5c(cc4ccc3c2cc1OC)OCO5`, the growth with NCI-H23 lung was 5.18% (active); with NCI-H226 lung, -42.5% (active); in the assay with NCI-H322M lung, 17.5%; in the assay on HOP-62 NSCLC, 10.5%; with NCI-H460 lung it was -9.42% (active); with HOP-92 NSCLC it was -5.78% (active). For the same compound, the growth in the assay on NCI-H522 lung is 5.91% (active); in the assay on 786-0 renal, -57.3% (active).

As to `CN1CCN(CCCOc2ccc3nc(Nc4cc(Cl)cc(Cl)c4)ccc3c2)CC1`, the growth with NCI-H23 lung was -40.7% (active); with NCI-H226 lung, -9.2% (active); in the assay with NCI-H322M lung it was -55.5% (active); in the assay with HOP-62 NSCLC it was -87.5% (active); in the assay with NCI-H460 lung, -76.2% (active); with HOP-92 NSCLC, -27% (active). In addition, the growth in the assay on NCI-H522 lung was -81.4% (active); with 786-0 renal, -75.6% (active).

For `CS(=O)(=O)c1ccc(-c2nc3cc(Cl)ccc3n2CC(=O)N/N=C/c2ccc(Cl)cc2)cc1`, the growth was 60.3% in the assay on NCI-H23 lung; 84.8% in the assay with NCI-H226 lung; 70.4% with NCI-H322M lung; 56.4% in the assay on HOP-62 NSCLC; 48.7% in the assay with NCI-H460 lung; 68.1% in the assay on HOP-92 NSCLC. Further, the growth with NCI-H522 lung was 46%; in the assay with 786-0 renal, 16.1%.

As for `Fc1ccc(Nc2nc3nonc3nc2Nc2ccc(F)cc2)cc1`, the growth is 2.78% (active) in the assay on NCI-H23 lung; 14.9% in the assay on NCI-H226 lung; 1.32% (active) with NCI-H322M lung; -5.63% (active) in the assay on HOP-62 NSCLC; 1.64% (active) in the assay on NCI-H460 lung; -30.5% (active) in the assay with HOP-92 NSCLC. Moreover, the growth with NCI-H522 lung is -23.9% (active); in the assay on A549/ATCC NSCLC, 6.26% (active); in the assay with COLO 205 colon, -80.2% (active).

For the compound `COc1cc(/C=C/c2nc(Nc3ccc(S(=O)(=O)Nc4cc(C)on4)cc3)c3ccccc3n2)ccc1O`, the growth in the assay on NCI-H23 lung is 74.3%; in the assay with NCI-H226 lung it was 85.8%; with NCI-H322M lung, 87.8%; with HOP-62 NSCLC it was 78.8%; in the assay on NCI-H460 lung it was 65.5%; with HOP-92 NSCLC, 83.9%. Besides, the growth with NCI-H522 lung is 42.4%; with A549/ATCC NSCLC, 75.3%; in the assay with 786-0 renal, 94.4%; in the assay with COLO 205 colon, 106%.

As for `Fc1ccc(Nc2nc(Nc3ccc(-c4nc5ccccc5[nH]4)cc3)c3cn[nH]c3n2)cc1`, the growth in the assay with NCI-H23 lung is 71%; in the assay with NCI-H226 lung, 86.9%; in the assay with NCI-H322M lung, 84.8%; in the assay with HOP-62 NSCLC, 85.6%; with NCI-H460 lung, 47.5%; in the assay with HOP-92 NSCLC, 79%. Further, the growth with NCI-H522 lung is 65.9%; in the assay on A549/ATCC NSCLC, 73.1%; in the assay with COLO 205 colon, 27.8%.

Regarding `COc1ccc(/C(C)=C(\c2ccc(Cl)cc2)c2ccc(OCCN(C)C)cc2)cc1F`, the growth is 86.7% in the assay on NCI-H23 lung; 95.5% with NCI-H226 lung; 77.4% in the assay with NCI-H322M lung; 64.8% in the assay on HOP-62 NSCLC; 22.2% in the assay with NCI-H460 lung; 65.6% with HOP-92 NSCLC. Moreover, the growth was 87.5% in the assay on NCI-H522 lung, 59% in the assay with A549/ATCC NSCLC, 62.9% in the assay with 786-0 renal and 26% in the assay on COLO 205 colon.
